From PubChem BioAssay
Active and inactive are the calls of the source.

Tests used:
[1] = target: Albumin (Bos taurus) (UniProt P02769); assay: compounds binding labelled BSA control protein – biochemical, small-molecule microarray, Alexa647 label, 635/667 nm fluorescence, artefact control for SMM control protein annotation, profiling panel (AID 1118); conditions: BSA-A647 binding, fluorescence 635 nm, higher = more signal;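 further: score merges 667 nm emission intensity and signal-to-noise per printed compound spot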
[2] = probe aXIP binding to arrayed compounds – biochemical, NeuroSMM set, 635/667 nm fluorescence, primary screen (AID 1119); conditions: small-molecule microarray, higher = more signal, called active from +8 up or from −8 down;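 further: probe is the protein aXip251-270 applied at 1 µg/mL to compound-printed slides; binding of probe to printed compounds measured as 667 nm fluorescence plus signal to noise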
[3] = probe aNOTCH3 binding on compound microarray – biochemical, small-molecule microarray, 635/667 nm fluorescence, primary screen (AID 1120); conditions: higher = more signal;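 further: probe is a biotin-tagged antibody raised against NOTCH3 rather than NOTCH3 protein; score merges spot fluorescence near 667 nm with spot signal to noise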
[4] = probe aNOTCH2 binding on compound microarray – biochemical, small-molecule microarray, 635/667 nm fluorescence, primary screen (AID 1121); conditions: higher = more signal;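 further: score merges feature fluorescence read at 667 nm with its signal to noise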
[5] = target: Carbonic anhydrase 2 (Homo sapiens) (UniProt P00918); assay: compounds binding carbonic anhydrase 2 – biochemical, small-molecule microarray, Alexa647-labelled CAII, profiling panel (AID 1122); conditions: CAII-A647 binding fluorescence, higher = more signal
[6] = COS7 lysate on small-molecule microarray, probe aHis, 635 nm (AID 1123); conditions: COS7 cell lysate, fluorescence, higher = more signal;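 further: z-score combines 667nm fluorescence intensity with signal-to-noise per printed compound spot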
[7] = probe aLAP1 signal on lysate-treated microarray – cell lysate, small-molecule microarray, COS7 lysate, primary screen (AID 1124); conditions: probe aLAP1, fluorescence, higher = more signal;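 further: lysate comes from COS7 cells expressing LAP1 and is applied at 0.3 µg/mL; score merges spot fluorescence near 667 nm with signal-to-noise over triplicate slides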
[8] = test system: Sam68 (KHDRBS1); assay: compounds binding KHDRBS1 protein – biochemical, small-molecule microarray, 635 nm fluorescence, primary screen (AID 1125); conditions: higher = more signal;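 further: score merges 667 nm channel intensity with signal to noise over triplicate slides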
[9] = test system: Chordin-like protein 2 (CHRDL2); assay: compounds binding chordin-like 2 – biochemical, small-molecule microarray, 635 nm fluorescence, primary screen (AID 1126); conditions: fluorescence 635 nm, higher = more signal;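 further: printed compound slides probed with Chrdl2 protein at 4 µg/mL for 1 h at 4 C; score merges 667 nm emission intensity with signal to noise over three replicate slides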
[10] = target: Concanavalin-A (Canavalia ensiformis) (UniProt P02866); assay: compounds binding concanavalin A lectin – biochemical, small-molecule microarray, Alexa647 label, 635 nm, artefact control for SMM control protein annotation, primary screen (AID 1127); conditions: ConA-A647 binding fluorescence, higher = more signal;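 further: z combines 667 nm emission intensity with signal-to-noise across three replicate slides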
[11] = compounds binding Alexa647 anti-His antibody – biochemical, small-molecule microarray, 635 nm fluorescence, artefact control for SMM control protein annotation, primary screen (AID 1128); conditions: higher = more signal;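 further: score merges feature fluorescence with signal-to-noise for each printed compound spot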
[12] = test system: Human papillomavirus type 1a E7 protein (residues 1-88); assay: HPV1a E7 small-molecule binders, primary screen, biochemical, small-molecule microarray, residues 1-88, 635 nm (AID 1129); conditions: small-molecule microarray binding, fluorescence 635 nm; higher = more signal
[13] = target: Focal adhesion kinase 1 (Homo sapiens) (UniProt Q05397); assay: PTK2 protein binding on printed compound slides – biochemical, small-molecule microarray, 635/667 nm fluorescence, BSA, DTT, primary screen (AID 1130); conditions: 635 nm fluorescence, higher = more signal;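 further: composite of spot emission at 667 nm and signal to noise over triplicate slides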
[14] = test system: Fibrinogen (Alexa647-labelled); assay: Alexa647-fibrinogen binding to printed small molecules – biochemical, small-molecule microarray, 635/667 nm fluorescence, artefact control for SMM control-protein annotation, profiling panel (AID 1131); conditions: fibrinogen-A647 binding fluorescence, higher = more signal;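 further: z-score merges 667 nm fluorescence with per-spot signal-to-noise over triplicate slides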
[15] = target: Follistatin (Homo sapiens) (UniProt P19883); assay: FST protein binding to printed compounds – biochemical, small-molecule microarray, 635/667 nm fluorescence, primary screen (AID 1132); conditions: 635 nm fluorescence, higher = more signal
[16] = target: Fibroblast growth factor 2 (Homo sapiens) (UniProt P09038); assay: basic fibroblast growth factor binding to printed compounds – biochemical, small-molecule microarray, 635/667 nm fluorescence, primary screen (AID 1133); conditions: FGF2, fluorescence 635/667, higher = more signal
[17] = JC-1 mitochondrial potential readout, lung cancer cells – cell-based, A549, JC-1 fluorescence, basal, 24 h, 100 nL, profiling panel (AID 1138); conditions: higher = more signal;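 further: A549 lung adenocarcinoma cells under basal conditions with no added stimulus; test concentration not given here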
[18] = test system: Lefty1; assay: Lefty1 protein binding to printed compounds – biochemical, small-molecule microarray, 635/667 nm fluorescence, primary screen (AID 1139); conditions: fluorescence 635/667, higher = more signal
[19] = test system: wheat germ agglutinin (Triticum aestivum), Alexa647-labelled; assay: Alexa647-WGA lectin binding to printed small molecules – biochemical, small-molecule microarray, 635/667 nm fluorescence, artefact control for SMM control-protein annotation, profiling panel (AID 1140); conditions: WGA-A647 binding, 635 nm fluorescence, higher = more signal;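 further: score merges 667 nm feature emission with signal to noise over triplicate slides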
[20] = target: Luciferin 4-monooxygenase (Photinus pyralis) (UniProt P08659); assay: inhibition of purified Photinus pyralis luciferase – biochemical, luminescence, purified enzyme, 2006 set, primary screen (AID 1141); conditions: purified firefly luciferase, SteadyGlo luminescence, 30 min; higher = more signal, called active from +8 up or from −8 down;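 further: cell-free assay with purified firefly luciferase at 100 ng per well in PBS; test concentration not given here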
Luciferin 4-monooxygenase (Photinus pyralis), sequence (P08659 whole entry, looked up): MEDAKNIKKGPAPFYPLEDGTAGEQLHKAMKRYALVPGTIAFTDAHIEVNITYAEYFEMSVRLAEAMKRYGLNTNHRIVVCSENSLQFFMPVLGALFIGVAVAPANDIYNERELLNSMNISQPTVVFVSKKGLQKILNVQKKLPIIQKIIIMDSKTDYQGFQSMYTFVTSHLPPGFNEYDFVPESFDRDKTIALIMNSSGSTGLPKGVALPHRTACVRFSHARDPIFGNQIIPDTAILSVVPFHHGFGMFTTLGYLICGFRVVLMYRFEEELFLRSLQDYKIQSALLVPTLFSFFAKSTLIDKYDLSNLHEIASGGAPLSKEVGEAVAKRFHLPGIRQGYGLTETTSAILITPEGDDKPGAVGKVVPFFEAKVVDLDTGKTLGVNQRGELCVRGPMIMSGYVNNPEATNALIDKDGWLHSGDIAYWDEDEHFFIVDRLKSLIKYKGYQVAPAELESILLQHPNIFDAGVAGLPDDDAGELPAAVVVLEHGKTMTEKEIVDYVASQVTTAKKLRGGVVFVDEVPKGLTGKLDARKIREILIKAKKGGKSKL

Focal adhesion kinase 1 (Homo sapiens), sequence (Q05397 whole entry, looked up): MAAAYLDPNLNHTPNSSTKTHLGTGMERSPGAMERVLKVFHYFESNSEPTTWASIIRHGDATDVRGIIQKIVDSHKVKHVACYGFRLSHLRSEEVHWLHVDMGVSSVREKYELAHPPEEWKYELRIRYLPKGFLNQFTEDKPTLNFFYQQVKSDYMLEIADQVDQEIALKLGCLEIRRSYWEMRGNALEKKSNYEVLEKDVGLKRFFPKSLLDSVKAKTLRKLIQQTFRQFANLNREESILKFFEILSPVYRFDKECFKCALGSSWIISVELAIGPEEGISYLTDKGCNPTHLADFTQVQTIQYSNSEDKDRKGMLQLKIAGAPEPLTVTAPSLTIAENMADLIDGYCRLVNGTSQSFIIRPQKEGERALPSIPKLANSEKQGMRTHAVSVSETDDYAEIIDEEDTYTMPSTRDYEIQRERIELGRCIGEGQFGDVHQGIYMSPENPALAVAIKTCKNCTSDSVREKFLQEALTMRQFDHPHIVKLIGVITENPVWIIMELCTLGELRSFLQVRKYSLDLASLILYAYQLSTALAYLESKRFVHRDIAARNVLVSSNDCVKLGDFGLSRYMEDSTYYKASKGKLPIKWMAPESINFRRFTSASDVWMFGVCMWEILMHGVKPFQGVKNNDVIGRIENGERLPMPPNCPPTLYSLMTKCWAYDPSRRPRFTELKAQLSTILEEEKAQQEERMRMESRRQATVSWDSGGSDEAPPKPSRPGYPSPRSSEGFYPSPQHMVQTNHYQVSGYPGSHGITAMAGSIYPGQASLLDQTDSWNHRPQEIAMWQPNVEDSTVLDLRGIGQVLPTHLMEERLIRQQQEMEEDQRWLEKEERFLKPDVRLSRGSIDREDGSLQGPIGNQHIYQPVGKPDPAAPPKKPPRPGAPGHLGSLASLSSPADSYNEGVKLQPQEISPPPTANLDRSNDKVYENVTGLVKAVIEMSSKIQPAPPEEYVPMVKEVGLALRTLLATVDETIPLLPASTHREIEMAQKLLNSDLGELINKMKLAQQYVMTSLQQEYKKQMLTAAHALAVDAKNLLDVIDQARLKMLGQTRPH
Follistatin (Homo sapiens), sequence (P19883 whole entry, looked up): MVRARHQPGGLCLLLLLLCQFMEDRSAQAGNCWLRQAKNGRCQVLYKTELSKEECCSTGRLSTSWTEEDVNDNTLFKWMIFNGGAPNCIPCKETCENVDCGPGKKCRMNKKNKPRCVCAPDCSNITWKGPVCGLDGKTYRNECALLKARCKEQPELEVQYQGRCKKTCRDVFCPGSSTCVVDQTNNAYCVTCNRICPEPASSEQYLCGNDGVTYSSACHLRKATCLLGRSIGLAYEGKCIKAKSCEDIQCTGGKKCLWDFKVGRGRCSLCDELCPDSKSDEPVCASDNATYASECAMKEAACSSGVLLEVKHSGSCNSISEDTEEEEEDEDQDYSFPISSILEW
Concanavalin-A (Canavalia ensiformis), sequence (P02866 whole entry, looked up): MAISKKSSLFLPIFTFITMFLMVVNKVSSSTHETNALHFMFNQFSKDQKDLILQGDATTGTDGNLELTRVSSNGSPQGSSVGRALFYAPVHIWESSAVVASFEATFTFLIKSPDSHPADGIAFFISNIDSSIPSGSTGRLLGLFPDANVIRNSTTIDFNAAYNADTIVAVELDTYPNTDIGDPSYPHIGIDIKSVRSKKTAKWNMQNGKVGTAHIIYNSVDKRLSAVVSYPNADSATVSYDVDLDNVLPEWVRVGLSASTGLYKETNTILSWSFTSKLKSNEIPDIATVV
Albumin (Bos taurus), sequence (P02769 whole entry, looked up): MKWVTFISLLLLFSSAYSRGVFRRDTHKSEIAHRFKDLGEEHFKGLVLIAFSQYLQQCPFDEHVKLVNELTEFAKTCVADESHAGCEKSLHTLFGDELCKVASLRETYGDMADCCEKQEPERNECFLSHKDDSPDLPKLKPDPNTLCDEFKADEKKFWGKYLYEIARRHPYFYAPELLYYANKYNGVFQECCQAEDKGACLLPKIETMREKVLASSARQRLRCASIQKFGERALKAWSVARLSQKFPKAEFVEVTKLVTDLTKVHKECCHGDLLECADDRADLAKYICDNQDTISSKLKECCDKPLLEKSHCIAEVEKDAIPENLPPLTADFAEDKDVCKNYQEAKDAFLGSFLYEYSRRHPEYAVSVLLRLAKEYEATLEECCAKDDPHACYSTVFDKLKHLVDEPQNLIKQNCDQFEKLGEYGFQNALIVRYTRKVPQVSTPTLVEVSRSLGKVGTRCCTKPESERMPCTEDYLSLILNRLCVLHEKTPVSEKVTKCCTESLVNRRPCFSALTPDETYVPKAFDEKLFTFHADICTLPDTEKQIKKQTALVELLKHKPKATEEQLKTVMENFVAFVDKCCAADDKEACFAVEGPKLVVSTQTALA
Fibroblast growth factor 2 (Homo sapiens), sequence (P09038 whole entry, looked up): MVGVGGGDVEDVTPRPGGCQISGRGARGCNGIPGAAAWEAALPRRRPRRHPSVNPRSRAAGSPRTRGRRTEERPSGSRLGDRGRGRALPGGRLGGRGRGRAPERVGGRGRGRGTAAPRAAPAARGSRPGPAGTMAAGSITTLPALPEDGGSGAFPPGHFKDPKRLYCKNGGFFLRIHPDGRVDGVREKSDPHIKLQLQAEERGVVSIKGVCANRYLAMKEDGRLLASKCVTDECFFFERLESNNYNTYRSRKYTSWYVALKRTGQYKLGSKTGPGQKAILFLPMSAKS

SMILES	composite z-score [1]	composite Z-score [2]	composite z-score [3]	composite z-score [4]	composite z-score [5]	composite z-score [6]	composite z-score [7]	composite z-score [8]	composite z-score [9]	composite z-score [10]	composite z-score [11]	composite z-score [12]	composite z-score [13]	composite z-score [14]	composite z-score [15]	composite z-score [16]	z-score [17]	composite z-score [18]	composite z-score [19]	z-score [20]
COC(=O)[C@@]1(Cc2ccc(F)cc2)[C@H]2c3cc(C(=O)N4CCCC4)n(Cc4cc(F)cc5c4OCOC5)c3C[C@H]2CN1C(=O)c1ccccc1	0.892	0.364 (inactive)	0.0925	0.0266	-0.0414	-0.203	-0.669	-0.349	-0.631	1.07	1.93	-0.0867	-0.225	0.947	0.906	-0.796	1.8	0.348	0.755	2.74 (inactive)
CC(C)c1nc2cc(Br)ccc2c(=O)o1	0.915	0.19 (inactive)	0.0493	-0.0424	0.738	0.92	0.0912	0.711	-0.552	1.09	0.405	0.854	0.224	0.871	0.296	-0.357	0.48	-0.0283	0.834	0.672 (inactive)
CC(C)C[C@H]1NC(=O)C([C@@H](C)OCc2ccccc2)NC(=O)[C@@]23C(=O)N[C@@H](Cc4ccccc4)C2[C@H](C)[C@@]2(C)O[C@H]2C3/C=C/C/C=C\CNC1=O (stereo not given in full)	0.616	0.0578 (inactive)	0.2	-0.0148	0.412	1.51	0.653	1.3	0.736	0.234	1.42	1	0.231	0.504	1.24	0.434	0.487	1.01	0.999	-0.53 (inactive)
[N-]=[N+]=Nc1ccccc1[C@@H]1OC(c2ccc(OCCCO)cc2)=N[C@]1(CCS(=O)(=O)c1ccccc1)C(=O)NCC(O)CO (stereo not given in full)	0.91	0.339 (inactive)	-0.023	0.014	0.564	2.5	0.649	0.885	-0.165	0.998	0.592	0.794	0.131	0.911	0.518	-0.0365	-0.298	-0.285	1.02	-9.87 (active)
C=CCNC(=O)[C@H]1[C@@H]2C(=O)O[C@@H](c3ccccc3)[C@@H](c3ccccc3)N2[C@@H](c2ccc(OCCO)cc2)[C@]12C(=O)Nc1ccccc12	0.989	1.76 (inactive)	-0.261	-0.0877	0.74	2.7	1.15	1.29	-0.832	1.13	2.03	0.905	0.624	0.861	-0.034	-0.342	-0.287	-0.0965	1.22	-0.0907 (inactive)
O=C1[C@H]2C=C(I)[C@H](C[C@@H]2c2ccccc2)[C@@]12CO2	-0.406	-0.623 (inactive)	-0.0647	-0.153	-0.154	-0.234	-0.225	0.0643	0.664	-0.267	0.214	0.0555	-0.142	-0.347	0.742	0.111	0.949	0.334	-0.1	-0.218 (inactive)
C[N+](C)(C)CCCC[C@@H]1NC(=O)[C@H]2C[C@@H](C(=O)NCCCCCNC(=O)CS)[C@@H](c3cccc(OCCO)c3)N2C1=O	0.479	0.518 (inactive)	-0.0881	-0.115	0.69	1.63	0.985	0.165	0.245	0.896	1.38	0.518	0.247	0.821	0.78	0.549	0.299	-0.383	0.343	-1.09 (inactive)
O=C(NCc1ccccc1)[C@@H]1c2ccccc2C(=O)N(Cc2ccc(OC(F)(F)F)cc2)[C@H]1c1ccc(CO)cc1	0.0192	2.41 (inactive)	-0.155	-0.11	0.694	2.29	0.633	0.258	-0.431	-0.278	2.71	0.277	0.442	-0.222	0.616	0.0415	2.79	-0.9	-0.416	-0.828 (inactive)
COCCOC(=O)N1C(=O)[C@@]2(c3cc(C#Cc4ccc(OC)cc4)ccc31)[C@H](c1ccc(OCCO)cc1)N1[C@H](c3ccccc3)[C@H](c3ccccc3)OC(=O)[C@H]1[C@@H]2C(=O)NC[C@H](O)c1ccccc1	0.314	0.217 (inactive)	0.154	0.0022	0.471	0.575	0.511	1.3	0.311	1.16	1.2	1.17	1.32	0.941	1.33	1.19	-0.936	0.979	1.05	-0.563 (inactive)
N#Cc1ccc(-c2cccc(=O)o2)cc1	0.341	-0.0662 (inactive)	0.0426	-0.0928	0.0483	0.365	-0.0816	0.808	0.252	0.411	0.212	0.651	0.111	0.474	0.268	0.185	-0.119	0.249	0.48	1.68 (inactive)
C=C(C)[C@@H]1CC=C(C(O)C2C=CC3C(=O)N(c4ccccc4)C(=O)C3N2Nc2ccc([N+](=O)[O-])cc2)CC1 (stereo not given in full)	0.83	0.115 (inactive)	0.0254	0.09	0.558	2.92	0.22	1.32	0.077	0.246	0.594	1.27	0.0881	0.995	1.15	0.269	-1.55	1.41	0.963	0.158 (inactive)
O=C1C2C=CC(C(O)c3c(F)cccc3Cl)N(Nc3ccc([N+](=O)[O-])cc3)C2C(=O)N1c1ccccc1 (stereo not given)	0.589	-0.0608 (inactive)	0.465	-0.037	0.804	2.83	1.43	1.3	0.268	1.11	1.62	1.22	0.682	0.931	1.36	0.589	-0.514	0.948	0.844	1.67 (inactive)
CC(C)(C)OC(=O)CC[C@]1(C(=O)NCC(O)CO)N=C(c2ccc(OCCCO)cc2)O[C@H]1c1ccccc1N=[N+]=[N-] (stereo not given in full)	1.02	1.33 (inactive)	0.163	0.149	0.719	3.53	1.03	0.723	0.0058	0.715	2.42	1.01	0.696	0.953	1.38	0.581	0.739	-0.41	1.3	-8.87 (active)
C=CCOC(=O)[C@H]1[C@@H]2C(=O)O[C@@H](c3ccccc3)[C@@H](c3ccccc3)N2[C@@H](c2ccc(OCCOC(=O)[C@@H]3C[C@@H]4C(=O)N[C@@H](CCCC[N+](C)(C)C)C(=O)N4[C@@H]3c3ccc(O)cc3)cc2)[C@]12C(=O)Nc1ccc(I)cc12	-0.691	0.61 (inactive)	-0.0647	-0.0267	0.572	1.28	0.517	1.29	1.14	1.03	1.08	0.377	0.898	0.4	1.32	1.48	-1.77	1.01	0.422	-2.99 (inactive)
